From PubChem BioAssay AID1159580 (chemical genetic matrix, 2015)
The campaign covered roughly 5,500 compounds. About 2,000 (36%) were called active. About 18% were inconclusive and are not listed. Rule as the data show it: active = normalized growth mostly below about 0.91 (no sharp cut-off); inconclusive = no clear call, values can overlap the other calls; inactive = mostly above about 0.92. The list shows a part of the results.

Experiment: chemical genetic growth profiling, strain panel (AID 1159580);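 also: tested at 20 µM; growth read once vehicle control cultures reached saturation at 30 °C; 1 = growth at the plate median or of vehicle wells; lower values mean less growth of the strain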
Settings: growth OD

Measured: normalized growth

CC(=O)C1CCC2C3CCC4C[C@H](O)CCC4(C)C3C[C@H](O)C12C (some centres not stated)
inactive: S. cerevisiae deletion strains, locus YJL187C, strain SWE1, hits give low values 0.965 | S. cerevisiae deletion strains, locus YJR066W, strain TOR1, hits give low values 0.923 | S. cerevisiae deletion strains, locus YKL009W, strain mrt4, hits give low values 1.02 | S. cerevisiae deletion strains, locus YKL068W, hits give low values 0.992 | S. cerevisiae deletion strains, locus YKL085W, strain MDH1 (second series), hits give low values 0.987 | S. cerevisiae deletion strains, locus YKL085W, strain MDH1, hits give low values 0.987 | S. cerevisiae deletion strains, locus YKL160W, strain elf1, hits give low values 0.964 | S. cerevisiae deletion strains, locus YKR001C, strain vps1, hits give low values 1.04 | S. cerevisiae deletion strains, locus YKR026C, strain gcn3, hits give low values 0.962 | S. cerevisiae deletion strains, locus YKR091W, strain srl3, hits give low values 0.972 | S. cerevisiae deletion strains, locus YLL001W, strain dnm1, hits give low values 0.98 | S. cerevisiae deletion strains, locus YLL026W, hits give low values 0.968 | S. cerevisiae deletion strains, locus YLL041C, strain sdh2, hits give low values 0.963 | S. cerevisiae deletion strains, locus YLR027C, strain aat2, hits give low values 0.985 | S. cerevisiae deletion strains, locus YLR039C, strain RIC1, hits give low values 1.21 | S. cerevisiae deletion strains, locus YLR058C, strain SHM2, hits give low values 1.05 | S. cerevisiae deletion strains, locus YLR102C, strain apc9, hits give low values 1.01 | S. cerevisiae deletion strains, locus YLR113W, strain HOG1, hits give low values 1.12 | S. cerevisiae deletion strains, locus YLR221C, strain rsa3, hits give low values 0.984 | S. cerevisiae deletion strains, locus YLR258W, strain gsy2, hits give low values 0.962 | S. cerevisiae deletion strains, locus YLR262C, strain YPT6 (second series), hits give low values 0.991 | S. cerevisiae deletion strains, locus YLR262C, strain YPT6, hits give low values 1.19 | S. cerevisiae deletion strains, locus YLR268W, strain sec22, hits give low values 1.02 | S. cerevisiae deletion strains, locus YLR320W, strain mms22, hits give low values 0.99 | S. cerevisiae deletion strains, locus YLR330W, strain CHS5, hits give low values 1.03 | S. cerevisiae deletion strains, locus YLR342W, strain FKS1, hits give low values 0.977 | S. cerevisiae deletion strains, locus YLR357W, strain rsc2, hits give low values 0.98 | S. cerevisiae deletion strains, locus YLR370C, strain arc18, hits give low values 0.98 | S. cerevisiae deletion strains, locus YLR371W, strain rom2, hits give low values 1.02 | S. cerevisiae deletion strains, locus YLR384C, strain iki3, hits give low values 0.97 | S. cerevisiae deletion strains, locus YLR418C, strain cdc73, hits give low values 1.07 | S. cerevisiae deletion strains, locus YML016C, strain PPZ1, hits give low values 1.03 | S. cerevisiae deletion strains, locus YML032C, strain rad52, hits give low values 1.01 | S. cerevisiae deletion strains, locus YML120C, strain ndi1, hits give low values 1 | S. cerevisiae deletion strains, locus YML124C, strain tub3, hits give low values 0.998 | S. cerevisiae deletion strains, locus YMR058W, strain fet3, hits give low values 0.968 | S. cerevisiae deletion strains, locus YMR078C, strain ctf18, hits give low values 0.989 | S. cerevisiae deletion strains, locus YMR125W, strain sto1, hits give low values 0.943 | S. cerevisiae deletion strains, locus YMR129W, hits give low values 0.973 | S. cerevisiae deletion strains, locus YMR205C, strain PFK2, hits give low values 0.987 | S. cerevisiae deletion strains, locus YMR223W, strain ubp8, hits give low values 1.03 | S. cerevisiae deletion strains, locus YMR231W, strain pep5, hits give low values 0.978 | S. cerevisiae deletion strains, locus YMR307W, strain GAS1, hits give low values 1.34 | S. cerevisiae deletion strains, locus YNL067W, strain RPL9B, hits give low values 1.02 | S. cerevisiae deletion strains, locus YNL071W, strain lat1, hits give low values 0.975 | S. cerevisiae deletion strains, locus YNL183C, strain NPR1, hits give low values 0.956 | S. cerevisiae deletion strains, locus YNL209W, strain ssb2, hits give low values 0.967 | S. cerevisiae deletion strains, locus YNL233W, strain BNI4, hits give low values 1.07 | S. cerevisiae deletion strains, locus YNL248C, strain rpa49, hits give low values 0.975 | S. cerevisiae deletion strains, locus YNL250W, strain rad50, hits give low values 0.999 | S. cerevisiae deletion strains, locus YNL271C, strain bni1, hits give low values 1.01 | S. cerevisiae deletion strains, locus YNL298W, strain CLA4, hits give low values 1.01 | S. cerevisiae deletion strains, locus YNL307C, strain MCK1, hits give low values 0.994 | S. cerevisiae deletion strains, locus YNL322C, strain KRE1 (second series), hits give low values 0.979 | S. cerevisiae deletion strains, locus YNL322C, strain KRE1, hits give low values 1.02 | S. cerevisiae deletion strains, locus YNR049C, strain mso1, hits give low values 0.961 | S. cerevisiae deletion strains, locus YNR052C, strain pop2, hits give low values 1 | S. cerevisiae deletion strains, locus YOL006C, strain TOP1, hits give low values 1.37 | S. cerevisiae deletion strains, locus YOL012C, strain htz1 1.2 | S. cerevisiae deletion strains, locus YOL147C, strain pex11, hits give low values 0.995 | S. cerevisiae deletion strains, locus YOR001W, strain rrp6, hits give low values 0.961 | S. cerevisiae deletion strains, locus YOR061W, strain CKA2, hits give low values 1.03 | S. cerevisiae deletion strains, locus YOR069W, strain VPS5, hits give low values 1.02 | S. cerevisiae deletion strains, locus YOR070C, strain gyp1, hits give low values 0.982 | S. cerevisiae deletion strains, locus YOR080W, strain dia2, hits give low values 0.98 | S. cerevisiae deletion strains, locus YOR083W, strain WHI5, hits give low values 0.958 | S. cerevisiae deletion strains, locus YOR106W, strain vam3, hits give low values 0.913 | S. cerevisiae deletion strains, locus YOR136W, strain idh2, hits give low values 1 | S. cerevisiae deletion strains, locus YOR144C, strain elg1, hits give low values 0.996 | S. cerevisiae deletion strains, locus YOR184W, strain ser1, hits give low values 1.02 | S. cerevisiae deletion strains, locus YOR231W, strain MKK1, hits give low values 1.03 | S. cerevisiae deletion strains, locus YOR265W, strain rbl2, hits give low values 0.993 | S. cerevisiae deletion strains, locus YOR270C, strain vph1, hits give low values 0.964 | S. cerevisiae deletion strains, locus YOR290C, strain snf2, hits give low values 0.934 | S. cerevisiae deletion strains, locus YOR316C, strain cot1, hits give low values 1 | S. cerevisiae deletion strains, locus YPL051W, strain arl3, hits give low values 1 | S. cerevisiae deletion strains, locus YPL078C, strain atp4, hits give low values 0.945 | S. cerevisiae deletion strains, locus YPL106C, strain sse1, hits give low values 0.964 | S. cerevisiae deletion strains, locus YPL240C, strain hsp82, hits give low values 0.987 | S. cerevisiae deletion strains, locus YPL241C, strain CIN2, hits give low values 1.02 | S. cerevisiae deletion strains, locus YPL256C, strain CLN2, hits give low values 0.994 | S. cerevisiae deletion strains, locus YPR119W, strain clb2, hits give low values 0.988 | S. cerevisiae deletion strains, locus YPR141C, strain kar3, hits give low values 0.996 | S. cerevisiae deletion strains, locus YPR163C, strain tif3, hits give low values 1 | S. cerevisiae deletion strains, locus YPR167C, strain met16, hits give low values 1.01 | S. cerevisiae deletion strains, strain wtn01, hits give low values 1.01 | S. cerevisiae strains, strain wild type, hits give low values 1.07
